Inconclusive results are not listed. Unmarked numbers belong to inactive results. Activity calls are given as the source filed them. Calls come from the whole dose curve; as a rule, active = well fitted cell-killing curve with a large enough effect; inconclusive = small, poorly fitted or top-dose-only effect, or effect the other way; inactive = no such curve, though single readings can be large or run the other way.
assay: Quantitative High-Throughput drug screen in 47 multiple myeloma cell lines against the NCATS MIPE library collection: FR4_PLB cell viability assay (AID 1918924; note: nearly all actives have a fitted effect of over 35% in size); conditions: FR4_PLB myeloma cells viability, CellTiter-Glo ATP, 48 h; series mostly up to 45.8 µM; viability (% of DMSO control): at the top concentration
How it was run: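 Relative luminescence from CellTiter-Glo served as the viability signal, referenced to DMSO-treated (100%) and cell-free medium (0%) controls. Treatment lasted 48 hours at 37C with 500 cells per well.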
Potency is the fitted concentration of half-maximal effect.

Point of comparison: `Cn1cc(-c2ccc3nnc(Sc4ccc5ncccc5c4)n3n2)cn1`, “viability (% of DMSO control)” value 129%. Against it:
- O=C(O)C1=CO[C@@H](O[C@@H]2O[C@H](CO)[C@H](O)[C@H](O)[C@H]2O)[C@@H]2C(CO)=CC[C@H]12 — lower, 103%
- N#Cc1c(N(CC(=O)O)CC(=O)O)sc(C(=O)O)c1CC(=O)O — lower, 94%
- O=C(Nc1ccccc1)Nc1ccc(-c2ccc(C(=O)[C@H]3CCC[C@H]3C(=O)O)cc2)cc1 — lower, 111%
- CN(C)N=Nc1nc[nH]c1C(N)=O — higher, 139%
- COc1ccnc(CS(=O)c2nc3ccc(OC(F)F)cc3[nH]2)c1OC (configuration not stated) — the same, 129%
- CCOC(=O)[C@@H](N)CCC(=O)N[C@@H](CSCc1ccccc1)C(=O)N[C@@H](C(=O)OCC)c1ccccc1 — lower, 118%
- O=C1NC(=O)C(=Cc2ccc(-c3ccc(F)cc3O)o2)S1 — lower, 96.8%
- CC(C)C[C@@H](N)[C@H](O)C(=O)N[C@H](C(=O)N[C@H](C(=O)N[C@@H](CC(=O)O)C(=O)O)C(C)C)C(C)C — lower, 125%
- CON(C)C(=O)N1N=C(c2cc(F)ccc2F)S[C@]1(CCCN)c1ccccc1 — lower, 40.2%
- CN(CC=CC#CC(C)(C)C)Cc1cccc2ccccc12 — lower, 105%
- CCNC(=O)[C@H]1O[C@@H](n2cnc3c(N)nc(NCCc4ccc(CCC(=O)O)cc4)nc32)[C@H](O)[C@H]1O — lower, 108%
- O=C1CCCC(=O)C1C(=O)c1ccc(C(F)(F)F)cc1[N+](=O)[O-] — lower, 108%
- CN1CCN2c3ncccc3Cc3ccccc3C2C1 (configuration not stated) — lower, 106%
- CN[C@@H]1[C@@H](O)[C@@H](O[C@@H]2[C@@H](O)[C@H](O[C@H]3O[C@H](CN)[C@@H](O)[C@H](O)[C@@H]3O)[C@@H](N)C[C@@H]2NC(=O)[C@@H](O)CN)OC[C@]1(C)O — lower, 114%
- Fc1ccc(C(c2ccc(F)cc2)N2CCN(CC=Cc3ccccc3)CC2)cc1 — lower, 82.8%
- O=C1Nc2ccc(I)cc2C1=Cc1cc(Br)c(O)c(Br)c1 — lower, 104%
- O=C(O)C1=NC(C(=O)O)CC(C=CN2c3cc(O)c(OC4OC(CO)C(O)C(O)C4O)cc3CC2C(=O)O)=C1 (configuration not stated) — the same, 129%
- NCC1CCC(C(=O)O)CC1 (configuration not stated) — lower, 109%
- OC[C@H]1O[C@@H](OCCc2ccc(O)cc2)[C@H](O)[C@@H](O)[C@H]1O — lower, 104%
- CC(NCCc1ccc(O)cc1)C(O)c1ccc(O)cc1 (configuration not stated) — lower, 102%
- COc1cccc(OC)c1-c1cc(C(=O)NC2(C(=O)O)C3CC4CC(C3)CC2C4)nn1-c1ccnc2cc(Cl)ccc12 (configuration not stated) — lower, 101%
- CC(C)c1onc(-c2c(Cl)cccc2Cl)c1COc1ccc(C=Cc2cccc(C(=O)O)c2)c(Cl)c1 — the same, 129%
- CN(C)CCN(Cc1ccc(Cl)cc1)c1ccccn1 — lower, 102%
- CCCC1OC2C[C@@H]3[C@H]4CCC5=CC(=O)C=C[C@]5(C)[C@H]4C(O)C[C@]3(C)[C@]2(C(=O)CO)O1 (some centres not stated) — lower, 74.4%
- CCNC(=O)CCCC=CC[C@@H]1[C@H](C=CC(O)CCc2ccccc2)[C@@H](O)C[C@@H]1O (some centres not stated) — lower, 124%
- CC[C@H](NC(=O)[C@H](C)NC)C(=O)N1C[C@@H](O)C[C@H]1Cc1c(-c2[nH]c3cc(F)ccc3c2C[C@H]2C[C@H](O)CN2C(=O)[C@H](CC)NC(=O)[C@H](C)NC)[nH]c2cc(F)ccc12 — lower, 109%

For `CC(O)=C(C#N)C(=O)Nc1ccc(C(F)(F)F)cc1`, the Potency was 16.6 µM (active).
For `CCC(=C(c1ccc(O)cc1)c1ccc(OCCNC)cc1)c1ccccc1`, the Potency was 26.4 µM (active).
In the case of `COc1ccc2nc3cc(Cl)ccc3c(Nc3cc(CN4CCCC4)c(O)c(CN4CCCC4)c3)c2n1`, the Potency is reported as 23.5 µM (active).
For `CCN(CC)CCCCNc1nc2cc(Cl)c(Cl)cc2nc1-c1ccc(-c2cccs2)s1`, the Potency was 10.5 µM (active).
With `CC=C(C(=CC)c1ccc(O)cc1)c1ccc(O)cc1` the Potency was 20.9 µM (active).
With `C[C@H]1[C@H](O)O[C@@H]2O[C@@]3(C)CC[C@@H]4[C@H](C)CC[C@@H]1[C@@]24OO3` the Potency was 6.62 µM (active).
With `CCCCCCOC(=O)N=C(N)c1ccc(NCc2nc3cc(C(=O)N(CCC(=O)OCC)c4ccccn4)ccc3n2C)cc1` the Potency was 23.5 µM (active).
For `N=C1SC(=Cc2ccc(-c3ccc4c(c3)C(=O)NC4=O)o2)C(=O)N1c1ccc(Br)cc1`, the Potency was 3.32 µM (active).
In the case of `C=C1c2cccc(O)c2C(O)=C2C(=O)[C@@]3(O)C(O)=C(C(N)=O)C(=O)[C@@H](N(C)C)[C@@H]3[C@@H](O)[C@H]12`, the Potency is reported as 16.6 µM (active).

In the case of `O=C(O)c1nc(=O)[nH]c(=O)[nH]1`, the “viability (% of DMSO control)” value is reported as 105% [at 23.2 µM].

— PubChem BioAssay (NCATS)
